High-throughput results (PubChem BioAssay)
TrxR1 inh = qHTS Assay for Inhibitors of Mammalian Selenoprotein Thioredoxin Reductase 1 (TrxR1): qHTS | Thioredoxin reductase 1, cytoplasmic (Rattus norvegicus), O89049 | recombinant rTrxR1, NADPH fluorescence consumption, selenite substrate | Potency, µM (top dose mostly 114 µM), without a hit: at the top dose activity change, negative = inhibition, hits mostly inhibitors | actives 1% (n = 390,000) | AID 588453, 2011; further: potency means the concentration at half of the fitted maximal effect; on the % scale 0 is the no-effect control and ±100 the full control effect; nearly all actives have a fitted effect of over 65% in size
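Rat TrxR1 (90 nM in the dispensed reagent) was pre-reduced with 400 uM NADPH for 5 min at room temperature, then incubated with compound for 15 min. After 400 uM selenite was added, NADPH fluorescence (Ex 340/Em 450 nm) was followed for 8 min.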
Anesthetic bind = qHTS Assay for Identification of Novel General Anesthetics; Ferritin light chain (Equus caballus), P02791; apoferritin/1-aminoanthracene competitive binding, fluorescence; Potency, µM (highest dose often 77.5 µM), for inactives: top-dose activity change, negative = displacement, actives largely listed as inhibitors; actives 0.074% (n = 350,000); AID 485281, 2010; further: potency means the concentration at half of the fitted maximal effect; on the % scale 0 is the no-effect control and ±100 the full control effect; nearly all actives have a fitted effect of over 20% in size
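Read-out: endpoint 1-AMA fluorescence, excitation 380 nm and emission 535 nm, after compounds sit 10 min at room temperature with 10 uM horse-spleen apoferritin in 50% saturated 1-AMA/PBS. Values come from four-parameter Hill fits.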
TrxR1 substrate = qHTS Assay for Substrates of Mammalian Selenoprotein Thioredoxin Reductase 1 (TrxR1): qHTS | actives 0.01% (n = 390,000) | AID 588456, 2011 | Potency, µM (titrated, usually from 114 µM), inactives show at the top dose activity change, negative = substrate turnover | purified TrxR1 substrate turnover, NADPH consumption readout | Thioredoxin reductase 1, cytoplasmic (Rattus norvegicus), O89049; further: potency means the concentration at half of the fitted maximal effect; on the % scale 0 is the no-effect control and ±100 the full control effect; nearly all actives have a fitted effect of over 50% in size
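Rat TrxR1, dispensed at 90 nM, was prereduced with 400 uM NADPH (final) for 5 min at ~22 deg C, then incubated with compound 15 min before 400 uM selenite. A first-read NADPH fluorescence drop versus no-compound background flagged substrates.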
mIDH1 inhibitor = qHTS for Inhibitors of mutant isocitrate dehydrogenase 1 (IDH1): qHTS; Isocitrate dehydrogenase [NADP] cytoplasmic (Homo sapiens), O75874; IDH1-R132H enzyme, NADPH consumption, diaphorase/resazurin fluorescence; Potency, µM (highest dose often 76.6 µM), without a hit: at the highest dose activity change, negative = inhibition, actives largely listed as inhibitors; actives 0.093% (n = 390,000); AID 602179, 2012; further: potency means the concentration at half of the fitted maximal effect; on the % scale 0 is the no-effect control and ±100 the full control effect; nearly all actives have a fitted effect of over 65% in size
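IDH1-R132H (0.5 ug/mL dispensed) in pH 7.5 Tris buffer was preincubated 30 min with compound, then given a substrate mix of 0.016 mM NADPH and 2 mM alpha-KG for 80 min at room temperature; remaining NADPH was read by diaphorase/resazurin fluorescence.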
GALK inh = qHTS Assay for Inhibitors of Human Galactokinase (GALK). P51570. Purified GALK, Kinase-Glo residual ATP luminescence. Potency, µM (doses to about 57.5 µM), for inactives: top-dose activity change, negative = inhibition, hits mostly inhibitors. actives 0.007% (n = 270,000). AID 1868, 2009; further: potency means the concentration at half of the fitted maximal effect; on the % scale 0 is the no-effect control and ±100 the full control effect
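Compounds were pin-transferred into ATP buffer (35 uM final), then GALK plus galactose (5 nM, 100 uM final) was added. After 1 h at room temperature, Kinase-Glo Plus was added and luminescence read after 10 min.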
PKM2 activator = qHTS Assay for Activators of Human Muscle isoform 2 Pyruvate Kinase; actives 0.34% (n = 260,000); Pyruvate kinase PKM (Homo sapiens), P14618; purified PKM2, Kinase-Glo ATP luminescence, activation; response scale: 0% is enzyme alone, no compound; Potency, µM (titrated, usually from 57.5 µM), for the others: top-dose activation, usual class: activators; further: potency means the concentration at half of the fitted maximal effect; on the % scale 0 is the no-effect control and ±100 the full control effect; nearly all actives have a fitted effect of over 55% in size
Target sequence (P14618 whole entry, looked up, canonical isoform): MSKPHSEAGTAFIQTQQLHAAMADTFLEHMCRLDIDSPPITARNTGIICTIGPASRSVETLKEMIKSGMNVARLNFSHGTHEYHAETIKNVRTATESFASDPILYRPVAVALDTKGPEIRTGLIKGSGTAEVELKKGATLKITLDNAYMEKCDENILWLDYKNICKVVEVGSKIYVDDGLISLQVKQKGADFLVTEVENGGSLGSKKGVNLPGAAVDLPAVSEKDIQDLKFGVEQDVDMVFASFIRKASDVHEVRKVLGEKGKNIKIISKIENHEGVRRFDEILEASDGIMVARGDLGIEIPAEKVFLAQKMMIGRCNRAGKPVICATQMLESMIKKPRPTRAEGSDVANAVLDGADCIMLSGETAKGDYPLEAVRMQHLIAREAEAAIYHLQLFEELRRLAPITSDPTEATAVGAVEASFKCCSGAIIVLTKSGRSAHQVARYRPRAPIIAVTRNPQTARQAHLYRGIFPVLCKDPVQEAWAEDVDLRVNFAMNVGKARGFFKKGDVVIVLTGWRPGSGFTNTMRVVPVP
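Kinase-Glo luminescence reports ATP generated from ADP (0.1 mM) and PEP (0.5 mM) by purified hPK-M2 after 1 h at room temperature, pH 7.2 imidazole buffer; intermediate enzyme activity allows detecting inhibitors and activators.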
IDH1 autofl = qHTS for Inhibitors of mutant isocitrate dehydrogenase 1 (IDH1): Cherrypicks Autofluorescence Interference | shares compounds with mIDH1 inhibitor | Resorufin detection reagent fluorescence interference, cell-free | inhibition of signal, % at 51.2 µM | 750 tested, under 10 active | AID 623980, 2012;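 further: 0% = wells with normal resorufin and full inhibition = wells lacking resorufin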
IDH1 WT = qHTS for Inhibitors of mutant isocitrate dehydrogenase 1 (IDH1): Cherrypicks in WT IDH1; shares compounds with mIDH1 inhibitor; WT IDH1 enzyme, NADPH diaphorase/resazurin fluorescence; Potency, µM (titrated, usually from 115 µM), without a hit: top-dose activity change, negative = inhibition, usual class: inhibitors; actives 9% (n = 750); AID 623995, 2012;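 further: potency means the concentration at half of the fitted maximal effect; 0% = full WT IDH1 enzyme control and full inhibition = no enzyme wells; nearly all actives have a fitted effect of over 55% in size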
IDH1 R132H conf = qHTS for Inhibitors of mutant isocitrate dehydrogenase 1 (IDH1): Confirmation of Cherrypicks | IDH1 R132H enzyme, NADPH diaphorase/resazurin fluorescence | actives 83% (n = 750) | AID 624002, 2012 | shares compounds with mIDH1 inhibitor | Potency, µM (highest dose often 76.6 µM), inactives show at the top dose activity change, negative = inhibition, most hits filed as inhibitors; further: potency means the concentration at half of the fitted maximal effect; nearly all actives have a fitted effect of over 50% in size
* marks the source's active call; other numbers are inactive results; ? = inconclusive; . = no result shown; [ ] = dose if it differs, or a comment. Rows were chosen to be rich in hits. Some 1.3% of all compounds tested hit in one or more screens of this group. The call rests on the fitted dose curve; in most records, active means well fitted curve in the direction sought with a large enough effect; inconclusive means small, poorly fitted or top-dose-only effect, or another doubt; inactive means no such curve, though single readings can be large; an effect the other way counts as inactive or inconclusive.

SMILES	TrxR1 inh	Anesthetic bind	TrxR1 substrate	mIDH1 inhibitor	GALK inh	PKM2 activator	IDH1 autofl	IDH1 WT	IDH1 R132H conf
COc1ccc(NS(=O)(=O)c2ccc(NC(=S)NC(=O)/C=C/c3ccccc3)cc2)nn1	?	-8%	-6%	?	0%	2%	-7	?	25µM*
Cc1ccc(S(=O)(=O)C(CNS(=O)(=O)c2cc(F)ccc2F)c2cccs2)cc1 (configuration not stated)	-4%[57.1 µM]	6%	-7%[57.1 µM]	-5%	.	.	.	.	.
CCC(=O)N1CCc2cc(Br)cc(S(=O)(=O)CCC(=O)Nc3cccc(Cl)c3)c21	14%	-9%	0%	0%	.	.	.	.	.
CCOC(=O)c1cc(-c2ccncc2)nc2c1c(C)nn2-c1ccccn1	-2%[57.1 µM]	1%	12%[57.1 µM]	?	4%	-2%	-2	?	22µM*
Cc1cc(C)c2[nH]c(=O)c(CN(Cc3ccco3)C(=O)c3cccs3)cc2c1	.	-8%	.	.	3%	14%	.	.	.
CCc1cccc(CC)c1-n1c(SCC(=O)N2CCc3ccccc3C2)nnc1-c1cccnc1	9%	-2%	1%	52µM*	0%	-1%	-1	1%	14µM*
CC(C)(C)NC(=O)Cn1cc(S(=O)(=O)Cc2ccccc2Cl)c2ccccc21	8%	1%	-10%	-2%	.	.	.	.	.
COc1ccc(-c2nc(CS(=O)CC(=O)NCc3ccccc3Cl)c(C)o2)cc1OC (configuration not stated)	6%	0%	9%	-7%	.	.	.	.	.
COc1ccc(N2CCN(CC(=O)c3ccccc3)CC2)cc1	?	-6%	4%	1%	.	.	.	.	.
CCOC(=O)c1ccc(N2C(=O)c3n[nH]c(C)c3C2c2ccc(CC)cc2)cc1 (configuration not stated)	-5%	-12%	9%	?	.	.	0	1%	?
O=[N+]([O-])c1c(NCCO)cc(N2CCCCCC2)c2nonc12	8%	?	-11%	2%	-3%	0%	.	.	.
Cc1ccc(C(NC(=O)C(C)C)c2cc([N+](=O)[O-])c3cccnc3c2O)cc1 (configuration not stated)	12%[57.1 µM]	5%	-8%[57.1 µM]	?	.	19%	7	?	28µM*
CCOC(=O)CSC1=NC(=O)/C(=C/c2ccc(Br)cc2)S1	22%[57.1 µM]	-9%	9%[57.1 µM]	?	1%	-5%	1	71µM*	35µM*
Cc1cc(NC(=O)CCC(=O)N(c2cccnc2)C(C(=O)NC2CCCC2)c2ccccc2)no1 (configuration not stated)	-2%	-14%	-5%	?	1%	-3%	3	7%	?
